Assay results: PubChem BioAssay (NCI)
The panel holds about 83,000 compounds, 20% with a hit somewhere; the sample as a whole holds those more often.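 Percent growth is the endpoint: 0 to 100 indicates growth inhibition (40 means 60% inhibition), 0 means no net growth, and negative values indicate cell death.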 Unmarked numbers belong to inactive results. Activity calls are given as the source filed them. Rule for the calls: active = growth percent below 10; inactive = the rest.

What was measured:
Experiment in all cases: NCI-60 one-dose screen, 48 h (100 = growth as untreated, 0 = no growth, -100 = all killed)
Conditions in all cases: 10 µM unless noted
RPMI-8226 leukemia = system: RPMI-8226 leukemia
OVCAR-8 ovarian = system: OVCAR-8 ovarian
OVCAR-5 ovarian = system: OVCAR-5 ovarian
SK-OV-3 ovarian = system: SK-OV-3 ovarian
IGROV1 ovarian = system: IGROV1 ovarian
OVCAR-3 ovarian = system: OVCAR-3 ovarian
HS 578T breast = system: HS 578T breast
NCI/ADR-RES ovarian = system: NCI/ADR-RES ovarian
T-47D breast = system: T-47D breast

Compound | growth (RPMI-8226 leukemia) [%] | growth (OVCAR-8 ovarian) [%] | growth (OVCAR-5 ovarian) [%] | growth (SK-OV-3 ovarian) [%] | growth (IGROV1 ovarian) [%] | growth (OVCAR-3 ovarian) [%] | growth (HS 578T breast) | growth (NCI/ADR-RES ovarian) [%] | growth (T-47D breast) [%]
COc1ccc(C(=O)c2cc(F)c(F)c(OC)c2F)cc1OC(=O)CCl | 37.2 | 51.1 | 103 | 45.9 | 43.7 | 13.7 | 65.4% | 14.3 | 44.1
CSc1cccc(NC(=O)Nc2nc3c(C)cccc3s2)c1 | 60.7 | 93.9 | 117 | 97.1 | 90.2 |  | 87.7% | 91.5 | 95
COc1cc([C@H](C)c2ccc3ccccc3c2)cc(OC)c1OC | 15.9 | 23.2 | 62.1 | 31 | 36 |  | 30.2% | 17.9 | 42.2
CCCS(=O)(=O)Nc1ccc(F)c(C(=O)c2c[nH]c3ncc(-c4ccc(OCCCC5CCCCN5)nc4)cc23)c1F (configuration not stated) | 64 | 88.9 | 78.1 | 11.6 | 31.7 | 89.6 | 9.28% (active) | 100 | 17.7
C#CCOC(=O)[C@]1(C)CCC[C@]2(C)[C@H]3C[C@H]4C(C(C)C)=C[C@]3(CC[C@H]21)[C@@H]1C(=O)CCC(=O)[C@@H]14 | 67.9 | 90.5 | 93.8 | 78.9 | 78.3 | 95 | 80.8% | 81.5 | 66.7
O=c1c2ccccc2oc2ccc(OCCCCCN3CCCCCC3)cc12 | 57.3 | 75.5 | 92 | 93.5 | 77.2 | 87.1 | 88.8% | 77.8 | 58.8
